# Screening results: PubChem BioAssay, several laboratories
# In the library only some 5.7% were active in any assay of this set; here they are far more common.
# Myeloid diff 2: compounds promoting myeloid differentiation | calls only at 10 µM | ER-HoxA9 myeloid progenitors, lysozyme-GFP differentiation, flow cytometry | 1% of 360,000 active;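 active means normalized GFP-positive differentiation at or above the plate's own cutoff, the solvent-only control mean plus 3 SD; inconclusive means no clear call, values can overlap the other calls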;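 further: cells exposed to compound for four days before flow analysis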
# NR3A LBD binder: modulators (binders) of human NR3A ligand-binding domain; AID 1259313; Tm shift relative to glycine control, % at 25 µM; 2.5% of 340,000 active; NR3A LBD differential scanning fluorimetry, Tm shift; 0% = protein alone, 100% = glycine-bound protein;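 active means melting temperature shift of at least 10% of the positive control shift, at one fixed dose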
# MPTP block: inhibitors of mitochondrial permeability transition pore; isolated mouse mitochondria, Ca2+ swelling absorbance, 30 min; inhibition, % at 10 µM; 1.4% of 360,000 active; AID 602449;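 active means inhibition of 50% or more, scaled per plate between neutral and stimulator controls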
# FAS-TE inh: inhibitors of human fatty acid synthase thioesterase domain; 0.67% of 360,000 active; inhibition, % at 15 µM; recombinant FAS-TE, OMFH fluorogenic substrate, fluorescence endpoint;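 active means compounds whose normalised, plate-corrected inhibition of enzyme fluorescence in the single-dose primary screen is 50% or more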
# Target sequence (P49327 whole entry, looked up, the tested form may be a part): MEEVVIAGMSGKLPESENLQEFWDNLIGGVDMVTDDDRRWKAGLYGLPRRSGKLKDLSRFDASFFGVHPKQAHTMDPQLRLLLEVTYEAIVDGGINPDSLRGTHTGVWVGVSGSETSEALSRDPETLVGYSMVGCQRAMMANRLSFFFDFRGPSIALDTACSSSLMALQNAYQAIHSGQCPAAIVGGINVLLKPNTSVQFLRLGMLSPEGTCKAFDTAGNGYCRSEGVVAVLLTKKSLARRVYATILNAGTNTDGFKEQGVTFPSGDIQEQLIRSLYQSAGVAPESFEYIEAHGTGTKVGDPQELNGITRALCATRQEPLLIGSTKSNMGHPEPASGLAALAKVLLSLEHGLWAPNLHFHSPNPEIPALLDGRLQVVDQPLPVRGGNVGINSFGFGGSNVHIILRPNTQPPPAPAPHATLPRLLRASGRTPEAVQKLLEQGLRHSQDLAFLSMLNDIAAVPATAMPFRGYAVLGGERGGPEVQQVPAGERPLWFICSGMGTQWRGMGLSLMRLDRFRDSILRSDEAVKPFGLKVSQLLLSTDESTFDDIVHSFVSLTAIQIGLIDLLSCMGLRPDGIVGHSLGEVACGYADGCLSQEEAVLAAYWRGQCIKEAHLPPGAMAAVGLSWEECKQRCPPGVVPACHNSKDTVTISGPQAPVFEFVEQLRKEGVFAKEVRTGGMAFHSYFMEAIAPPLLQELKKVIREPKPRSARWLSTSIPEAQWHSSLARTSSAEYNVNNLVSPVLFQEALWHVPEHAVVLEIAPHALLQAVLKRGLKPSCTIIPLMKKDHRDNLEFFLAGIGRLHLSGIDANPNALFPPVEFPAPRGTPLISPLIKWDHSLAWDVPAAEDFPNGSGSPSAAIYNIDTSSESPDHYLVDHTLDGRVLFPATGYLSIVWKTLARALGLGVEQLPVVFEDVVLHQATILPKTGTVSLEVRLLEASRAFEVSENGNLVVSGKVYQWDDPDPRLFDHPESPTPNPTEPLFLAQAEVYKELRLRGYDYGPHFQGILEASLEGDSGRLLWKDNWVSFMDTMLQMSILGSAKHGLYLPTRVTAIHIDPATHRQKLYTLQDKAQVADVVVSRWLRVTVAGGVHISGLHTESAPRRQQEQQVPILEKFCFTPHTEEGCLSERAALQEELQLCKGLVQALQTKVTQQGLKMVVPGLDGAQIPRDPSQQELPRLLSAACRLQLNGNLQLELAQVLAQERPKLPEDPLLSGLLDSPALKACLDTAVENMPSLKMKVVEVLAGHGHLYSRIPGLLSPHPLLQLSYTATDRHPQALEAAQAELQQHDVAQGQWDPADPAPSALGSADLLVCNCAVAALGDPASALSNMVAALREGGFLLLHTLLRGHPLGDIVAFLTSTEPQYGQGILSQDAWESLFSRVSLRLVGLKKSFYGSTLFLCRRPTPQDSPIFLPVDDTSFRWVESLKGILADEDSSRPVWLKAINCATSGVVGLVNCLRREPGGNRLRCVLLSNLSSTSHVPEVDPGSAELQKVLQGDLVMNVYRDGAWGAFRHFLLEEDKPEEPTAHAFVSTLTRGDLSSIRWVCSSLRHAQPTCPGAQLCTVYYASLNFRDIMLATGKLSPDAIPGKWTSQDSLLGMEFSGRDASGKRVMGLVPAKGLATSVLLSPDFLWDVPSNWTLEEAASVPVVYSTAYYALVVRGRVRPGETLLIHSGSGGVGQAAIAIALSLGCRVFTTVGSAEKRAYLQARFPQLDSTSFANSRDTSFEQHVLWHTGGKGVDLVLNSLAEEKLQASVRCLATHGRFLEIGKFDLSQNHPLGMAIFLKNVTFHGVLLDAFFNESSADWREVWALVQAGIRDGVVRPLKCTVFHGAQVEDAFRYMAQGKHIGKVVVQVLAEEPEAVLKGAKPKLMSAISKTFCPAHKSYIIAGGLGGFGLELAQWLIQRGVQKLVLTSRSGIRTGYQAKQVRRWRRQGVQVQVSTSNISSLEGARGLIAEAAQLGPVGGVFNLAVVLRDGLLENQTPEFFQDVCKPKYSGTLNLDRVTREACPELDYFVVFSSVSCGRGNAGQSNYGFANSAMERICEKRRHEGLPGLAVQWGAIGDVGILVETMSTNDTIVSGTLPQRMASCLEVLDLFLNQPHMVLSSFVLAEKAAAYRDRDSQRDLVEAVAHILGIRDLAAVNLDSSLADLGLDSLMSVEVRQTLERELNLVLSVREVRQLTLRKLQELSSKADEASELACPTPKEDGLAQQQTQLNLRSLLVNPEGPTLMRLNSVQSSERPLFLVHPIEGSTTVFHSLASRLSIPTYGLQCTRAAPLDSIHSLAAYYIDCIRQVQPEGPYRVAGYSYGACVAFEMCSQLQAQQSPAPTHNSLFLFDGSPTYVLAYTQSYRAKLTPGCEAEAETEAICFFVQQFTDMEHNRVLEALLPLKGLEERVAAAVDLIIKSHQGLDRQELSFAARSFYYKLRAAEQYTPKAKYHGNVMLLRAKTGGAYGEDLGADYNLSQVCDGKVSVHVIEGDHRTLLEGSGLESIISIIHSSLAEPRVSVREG
# rCAG RNA binder: r(CAG) repeat RNA binding | AID 651821 | 1.3% of 370,000 active | TO-PRO-1 dye displacement fluorescence | inhibition, % at 3 µM;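 active means inhibition above the plate cutoff, the mean of all test compounds on that plate plus 3 SD, cut at about 35% in these data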;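 further: higher means more dye released from RNA so lower well fluorescence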
# Hits are given with their value; - = inactive; ? = inconclusive; . = no result shown; + = active, no number.
SMILES,Myeloid diff 2,NR3A LBD binder,MPTP block,FAS-TE inh,rCAG RNA binder
COc1cc(NC(=O)c2ccco2)c(C(=O)OCC(=O)c2c[nH]c3ccccc23)cc1OC,-,14.1,-,-,-
COc1ccc(C(=O)n2nc(-c3ccccc3)nc2SC)cc1,-,17,-,-,-
CCOc1ccc(OCc2ccc(C(=O)NN=Cc3ccc[nH]3)cc2)cc1,-,19,-,-,-
Cc1cc(C)nc(-n2nc(C)cc2NC(=O)CN2CCC(C)CC2)n1,+,-,-,-,-
Cc1cc(O)c(NC(=O)c2cc([N+](=O)[O-])ccc2Cl)cc1C,-,-,-,-,-
Cc1cc(C)c2nc3nc(C)c(C)cc3c(N)c2c1,+,-,-,-,-
O=C(/C=C\Nc1ccc(Br)cc1)c1cccnc1,-,-,-,-,-
COc1cc(C(C)=O)ccc1OCC(=O)Nc1cc(S(=O)(=O)N2CCOCC2)ccc1N1CCCC1,-,-,-,-,-
COc1cc(OC)cc(C(=O)NCCN2C(=O)C3C4C=CC(C4)C3C2=O)c1 (stereo not given),.,.,.,.,-
CCc1ccccc1NC(=O)C1CCN(S(C)(=O)=O)CC1,+,-,-,-,-
COC(C[C@H]1O[C@@H]1[C@H](O)COCc1ccccc1)OC,+,-,-,-,-
O=C(OCCN=C1NS(=O)(=O)c2ccccc21)C1CC(=O)N(c2ccc(Cl)cc2)C1 (stereo not given),-,24,-,-,-
O=c1[nH]c(O)c(/C=C2\C=Nc3ccccc32)[nH]1,-,31,-,-,-
CN1/C(=C\C(=O)c2cccnc2)C(C)(C)c2ccccc21,-,-,-,-,-
CC1(C)Oc2ccc(C(=O)NCCCN3CCCC3)cc2NC1=O,.,.,.,.,-
CCOC(=O)C1Nc2ccccc2C2C(O)C(O)CC12 (stereo not given),+,-,-,-,43.2
CC(Oc1ccccc1)C(=O)NNC(=O)c1cccs1 (stereo not given),+,-,-,-,-
C[C@@H]1Cc2cc(O)cc(O)c2C(=O)O1,.,.,.,.,-
CC(=O)Nc1cc(-c2ccccc2N(C)C)cn2c(-c3cccc(C(F)(F)F)c3)cnc12,+,.,-,-,-
Cc1nc(Nc2ccccc2)c2oc3ccc(Cl)cc3c2n1,-,16,-,-,-
C[C@H](CO)N1C[C@H](C)[C@@H](CN(C)S(=O)(=O)c2ccc(F)cc2)Oc2cc(Br)ccc2S1(=O)=O,.,.,.,.,-
COc1ccccc1C(=O)N1CCN(C(=O)[C@@H](Cc2ccccc2)NC(=O)[C@H]2O[C@@H](n3ccc(=O)[nH]c3=O)[C@H](O)[C@@H]2O)CC1,.,.,.,.,-
O=C(CNC(=O)N1CC(=O)Nc2ccccc21)NCCc1ccc(Cl)cc1,-,-,-,-,-
C[C@H](O)[C@@H]1CN2CCc3ccc(-c4ccc5c(c4)OCO5)cc3[C@@H]2C[C@@H]1N(C)C(=O)c1cccc(Cl)c1,.,.,.,.,-
CSc1nsc(SCC(=O)Nc2ccc3c(c2)OCCO3)n1,-,-,-,-,-
SMILES,Myeloid diff 2,NR3A LBD binder,MPTP block,FAS-TE inh,rCAG RNA binder
COC(=O)C1=C(C)N(C)C(=NCc2ccc(C(F)(F)F)cc2)NC1c1cccc(Cl)c1 (stereo not given),.,.,.,.,-
C[C@@H]1CN([C@H](C)CO)C(=O)c2cc(NC(=O)Nc3ccc(C(F)(F)F)cc3)ccc2O[C@H]1CN(C)S(=O)(=O)c1cccs1,-,17,-,-,-
CCOc1ccc(S(=O)(=O)N2CCC(C(=O)N3CCCCCC3)CC2)cc1Cl,-,13,-,-,-
COc1cccc(N2CCN(CC(=O)NCc3c(F)cccc3F)CC2)c1,.,.,.,.,-
c1ccc(-c2cnn3c(-c4ccccc4)c(-c4ccccc4)nc3n2)cc1,+,-,-,-,-
COc1ccc(C(=O)Nc2cc(C)nn2-c2cccc(F)c2)cc1OC,-,-,-,-,-
COc1ccc(C(C)NCCC(c2ccc(OC(C)C)cc2)c2ccccc2OC)cc1 (stereo not given),+,-,-,-,-
O=C(C1CCCN1S(=O)(=O)c1cccc([N+](=O)[O-])c1)N1CCN(c2ccccc2)CC1 (stereo not given),.,.,.,.,-
CC1=C(C(=O)N(C)C)CC(CC(=O)NCCCN(C)C)C(=O)N1Cc1ccc(C(C)(C)C)cc1 (stereo not given),-,.,-,-,-
CN1c2ccccc2C(O)=C(C(=O)Nc2ccccc2)S1(=O)=O,-,-,-,-,-
Cc1cccc2c(=O)cc(C)n(Cc3ccccc3)c12,-,12,-,-,-
Cc1cccc(C2=NN(c3ccc(Br)cc3)[C@@H](C(=O)N3CCOC3=O)[C@@H]2c2ccccc2)c1,-,15.4,-,71.8,.
COc1cc2c(cc1NC(=O)CN(C)Cc1nc3ccccc3c(=O)[nH]1)oc1ccccc12,-,-,-,-,-
C[C@@H]1C(c2cccc(Cl)c2)=NN(c2ccc(Br)cc2)[C@H]1C(=O)N1CCOC1=O,-,21.4,-,56.3,.
NNC(=O)c1cc2c(s1)CCCCCC2,+,-,-,-,-
Cc1ccc(NC(=O)Cn2nnc(C(=O)NCc3ccc(Cl)cc3)c2N)cc1F,-,13,-,-,-
O=C(NCC1CCCO1)c1ccccc1S(=O)(=O)c1ccc([N+](=O)[O-])cc1 (stereo not given),+,-,-,-,-
Cc1cccc(-n2c(O)c(C=Nc3ccccc3O)c3ccccc3c2=O)n1,-,-,-,-,-
O=C(Nc1cccc(S(=O)(=O)NC2=NCCC2)c1)c1cn(-c2ccccc2)nc1-c1ccc(F)cc1,-,12,-,-,-
N#Cc1ccc(N=c2ssnc2Cl)cc1,-,23,-,-,-
CCOC(=O)CNC(=O)C1(/C=C/c2ccccc2)CC(=O)N1c1ccc(C)cc1 (stereo not given),-,-,-,-,-
c1ccc2c(c1)CC1(CCCCC1)n1nnnc1-2,+,-,-,-,-
CCN(CC)S(=O)(=O)c1ccc(Cl)c(NC(=O)COc2ccccc2[N+](=O)[O-])c1,-,-,-,-,-
O=C(Nc1ccc2c(c1)Cc1ccccc1-2)c1ccncc1,-,18,-,-,-
O=C(N/C(=N\O)c1ccccc1)Nc1ccc(Cl)cc1,-,23,-,-,-
SMILES,Myeloid diff 2,NR3A LBD binder,MPTP block,FAS-TE inh,rCAG RNA binder
CC1=CC2C(C(O)CC3(C)C2CC(C)C32OCOC23COCO3)C2(C)C/C(=C\O)C(=O)C=C12 (stereo not given),?,-,-,-,-
S=C(Nc1ccccn1)Nc1ccccc1Cl,-,-,-,-,-
COc1cccc(C=C2SC(=S)N(Cc3ccco3)C2=O)c1OC,.,.,.,.,-
COC(=O)[C@]1(Cc2ccccc2)N[C@H](CN(C)C(=O)Nc2ccc(Cl)cc2)[C@@H]2C(=O)N(Cc3ccccc3)C(=O)[C@@H]21,-,-,-,-,-
Oc1oc(-c2cccc3ccccc23)nc1/C=N/c1nccs1,-,11,-,-,-
c1ccc(Nc2nc(-c3cccnc3)cs2)nc1,-,34,-,-,-
CCOC(=O)CC[C@@]1(C(=O)OCC)C[C@@H](CC(=O)NCC23CC4CC(CC(C4)C2)C3)C(=O)N2CCCC=C21,.,.,.,.,-
O=C1C=CC(=O)N1N(c1ccccc1)c1ccccc1,-,-,-,-,-
Cc1nn(-c2ccccc2)c2sc(C(=O)NNC(=O)COc3cccc4ccccc34)cc12,-,-,-,-,-
COC(=O)c1c(C)[nH]c(C(=O)CSc2ncnc3sc(-c4ccccc4)cc23)c1C,-,-,-,-,-
CCCCN1CC(COc2ccc(OC)cc2)OCCS1(=O)=O (stereo not given),.,.,.,.,-
